The list is not random: actives were taken first. Their share in the collection is about 7.5%.
ELG1 genotoxic = genotoxicity induction in ELG1-luciferase HEK293T cells; HEK293T ELG1-luciferase reporter, luminescence, 16 h; Potency, µM (top dose mostly 46 µM), hits mostly activators; 330,000 tested, 1.3% active; also: nearly all actives have a fitted effect of over 60% in size
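16 hr compound incubation (37 °C, 5% CO2) of HEK293T cells carrying luciferase-tagged ELG1; luciferase then measured by ONE-Glo luminescence after 30 min at RT.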
SMN2 splice up = SMN2 splice variant enhancement; Potency, µM (highest dose often 46.1 µM), actives largely listed as activators; 210,000 tested, 2.8% active; AID 1458; HEK293 SMN2-luciferase splicing reporter, luminescence, 30-36 h; also: nearly all actives have a fitted effect of over 55% in size
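qHTS luciferase splicing reporter: luminescence rises when SMN2 exon 7 is included in transfected HEK293 cells. Compound exposure lasted 30-36 h at 37C, with 4.5 mM final sodium butyrate as control, followed by a ONE-Glo read.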
FLuc modulator = counter-screen for miR-21 project: firefly luciferase inhibitors or activators | purified FLuc, Km substrates, luminescence inhibition | 360,000 tested, 6.9% active | P08659 | AID 588342 | Potency, µM (highest dose often 57.5 µM), actives largely listed as inhibitors; also: nearly all actives have a fitted effect of over 55% in size
Target sequence (P08659 whole entry, looked up): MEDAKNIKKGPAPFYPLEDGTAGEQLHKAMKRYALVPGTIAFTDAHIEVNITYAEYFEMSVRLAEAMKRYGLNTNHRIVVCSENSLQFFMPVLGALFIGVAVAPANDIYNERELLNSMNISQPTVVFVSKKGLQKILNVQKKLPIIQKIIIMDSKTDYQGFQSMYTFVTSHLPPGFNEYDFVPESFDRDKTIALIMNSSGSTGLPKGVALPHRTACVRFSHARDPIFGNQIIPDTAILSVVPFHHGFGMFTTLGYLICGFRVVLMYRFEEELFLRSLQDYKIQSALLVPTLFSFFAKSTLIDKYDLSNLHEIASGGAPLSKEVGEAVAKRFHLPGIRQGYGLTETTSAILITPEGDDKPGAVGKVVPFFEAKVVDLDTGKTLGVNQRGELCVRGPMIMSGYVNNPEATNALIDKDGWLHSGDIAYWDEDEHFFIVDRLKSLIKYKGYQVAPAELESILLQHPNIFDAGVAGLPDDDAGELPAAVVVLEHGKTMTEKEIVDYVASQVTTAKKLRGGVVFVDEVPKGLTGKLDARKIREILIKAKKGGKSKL
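Purified P. pyralis luciferase, 10 nM final, with Km-level 10 uM D-luciferin and 10 uM ATP in 50 mM Tris acetate pH 7.5, 10 mM Mg acetate, 0.01% Tween-20, 0.05% BSA; 6-point qHTS titration about 60 µM downward; luminescence read.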
NPC1 promoter act = activators of NPC1 promoter. Huh7 NPC1 promoter luciferase reporter, 24 h. Potency, µM (top dose mostly 9.22 µM), actives largely listed as activators. 320,000 tested, 2.4% active; also: nearly all actives have a fitted effect of over 60% in size
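Luminescence read-out of NPC1 promoter-driven luciferase in stably transfected Huh7 cells; compounds delivered in DMSO and left 24 h at 37C, 5% CO2, qHTS titration format.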
Rab9 promoter act = activators of Rab9 promoter. Huh7 Rab9 promoter-luciferase reporter, luminescence, 24 h. Potency, µM (highest dose often 9.22 µM), most hits filed as activators. 320,000 tested, 2.8% active; also: nearly all actives have a fitted effect of over 60% in size
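Huh7 reporter line, Rab9 promoter upstream of luciferase. Compound exposure 24 h at 37 °C in reduced-serum medium with 10% FBS. Read-out: luminescence.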
KinaseGlo FLuc = blocks Kinase-Glo luciferase, a counter-screen artifact; AID 1379; 200,000 tested, 0.28% active; Q27757; Potency, µM (doses to about 38.3 µM), hits mostly inhibitors; Kinase-Glo luciferase, ATP luminescence, 8 min; also: nearly all actives have a fitted effect of over 60% in size
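Kinase-Glo luciferase light output from ATP and luciferin was measured with 10 uM ATP, within the enzyme's linear range. Buffer: 50 mM imidazole pH 7.2, 50 mM KCl, 7 mM MgCl2, 0.01% Tween 20, 0.05% BSA; luminescence read after 8 min at ambient temperature.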
Hits are given with their value; . = inactive; ? = inconclusive; / = not tested or not shown. Calls follow the shape of the dose curve; as a rule, active = well fitted curve in the direction sought with a large enough effect; inconclusive = small, poorly fitted or top-dose-only effect, or another doubt; inactive = no such curve, though single readings can be large; an effect the other way counts as inactive or inconclusive.

SMILES	ELG1 genotoxic	SMN2 splice up	FLuc modulator	NPC1 promoter act	Rab9 promoter act	KinaseGlo FLuc
CCc1ccc(C(=O)Nc2cc3c(cc2Cl)OCCCO3)cc1	?	25.1µM	6.01µM	1.78µM	1.58µM	.
Cc1cc2ncn(C(=O)c3ccc(F)cc3)c2cc1C	.	/	13µM	.	.	/
Cc1cc(C(=O)NNc2ccc(C(C)C)cc2)n(C(C)(C)C)n1	.	/	.	.	.	/
COc1ccc(/C=N/Nc2cc(C)nc(-n3nc(C)cc3C)n2)c(OC)c1	?	.	16.9µM	.	.	.
Cc1cccc(CCn2c(=O)c3ccccc3n(Cc3cccc(F)c3)c2=O)c1	/	.	?	/	/	/
CC(C)(C)c1csc(NC(=O)C2COc3ccccc3O2)n1 (centres undefined)	?	/	15µM	?	?	/
COc1cc(/C=N/NC(=O)c2ccc(N(C)S(=O)(=O)c3ccccc3)cc2)cc(OC)c1OC	.	.	.	.	.	.
COc1ccc(C(=O)N/N=C(\C)c2ccccn2)cc1OC	?	/	?	.	.	/
Cc1ccc2c(c1)c1ncnc(N3CCN(c4ccccc4)CC3)c1n2C	.	.	.	.	.	.
COc1ccc2cnn(CCOc3ccccc3)c(=O)c2c1OC	?	11.2µM	4.78µM	0.794µM	0.562µM	.
C=CCNC(=O)NC(=O)COC(=O)CCCSc1nc2ccccc2[nH]1	.	.	.	.	.	.
Cc1nc2c(-c3ccc(Cl)cc3)cnn2c2c1CCC2	.	.	?	?	?	.
COc1ccc(/C=N/Nc2cc(C)nc(N3CCOCC3)n2)cc1OC	.	/	6.75µM	.	.	/
CC(C)NC(=O)CSc1nnc(-c2ccc(C(C)(C)C)cc2)n1C	.	.	?	.	.	.
O=C(COc1ccc(Cl)cc1Cl)NC(=O)N1CCOCC1	.	.	21µM	.	.	.
Cc1ccc(-c2nc(S(=O)(=O)c3ccc(C)cc3)c(N(C)C)o2)cc1	.	/	.	?	.	/
Brc1ccc2oc3c(N4CCOCC4)ncnc3c2c1	.	.	15µM	?	?	.
O=C(NCc1nc2ccccc2[nH]1)c1ccco1	.	.	.	.	.	.
O=C(c1cc(-c2ccc(F)cc2)on1)N1CCCCCC1	?	/	5.4µM	0.89µM	1.4µM	/
CCC(=O)Nc1cccc(-c2csc(-c3ccccc3)n2)c1	.	?	15µM	.	.	.
COc1ccc(/C=N\NC(=O)c2cccc(Br)c2)c(OC)c1	.	/	.	.	.	.
COC(=O)CCCNC(=O)c1ccc2oc(CCCc3ccccc3)nc2c1	.	/	?	.	?	/
Cc1nccc(-c2sc(-c3cccs3)nc2C)n1	?	/	15µM	.	?	/
COc1cc(CNC23CC4CC(CC(C4)C2)C3)ccc1OCc1ccccc1	.	.	.	.	.	.
COc1cccc(Nc2cc(-c3ccccc3)nc(C)n2)c1	/	/	27µM	/	/	/
SMILES	ELG1 genotoxic	SMN2 splice up	FLuc modulator	NPC1 promoter act	Rab9 promoter act	KinaseGlo FLuc
CC(C)(C)S(=O)(=O)c1cnc(-c2ccccn2)nc1N	.	/	.	.	.	/
O=C(CCCOc1ccc(Cl)cc1Cl)N1CCc2ccccc2C1	.	.	.	.	.	.
Cc1cc(Cl)c2oc(C(=O)N(C)C3CCOC3)c(C)c2c1 (centres undefined)	?	/	21.3µM	?	3.98µM	/
CN(C)c1ccc(NC(=S)c2ccc3ccccc3n2)cc1	?	/	16.9µM	?	.	/
O=C(N/N=C/c1ccco1)c1cc(C2CC2)[nH]n1	?	/	13.5µM	?	?	/
CC(=O)Nc1ccc(-c2csc(Nc3ccc(S(N)(=O)=O)cc3)n2)cc1	.	.	.	.	.	.
O=C(NCc1cccnc1)c1cn(-c2ccccc2)nc1-c1ccccc1	.	.	21.3µM	.	.	.
Nc1ccc2c(c1)C(=O)N(CC1CCCO1)C2=O (centres undefined)	.	.	.	.	.	.
CCN(C(=O)Cn1c(C(=O)OC)cc2sc(Cl)cc21)c1cccc(C)c1	/	.	.	/	/	/
O=C(Nc1ccc2oc(-c3ccncc3)nc2c1)c1ccc2c(c1)OCCO2	.	/	1.7µM	.	.	/
COc1ccccc1/C=C1\N=C(C(C)(C)C)OC1=O	.	/	17µM	.	.	/
CCOc1cc(/C=N/NC(=O)COc2ccc(C)cc2)ccc1OC(=O)c1cccs1	.	.	.	.	.	.
O=C(Nc1cccc(N2CCCC2)c1)c1cccs1	.	.	17µM	.	.	.
N#CCc1ccc(NC(=O)Nc2cccc(Cl)c2)cc1	.	.	17µM	?	.	.
O=S(=O)(NCc1ccc(F)cc1)c1ccc(N2CCCCS2(=O)=O)cc1	/	/	.	/	/	/
Nc1c(-c2cccc(Cl)c2)cnc2c(-c3ccccc3)cnn12	?	/	4.26µM	1.26µM	?	/
Clc1ccc(-c2nc(-c3ccccn3)no2)cc1Cl	?	2.51µM	0.953µM	0.316µM	0.562µM	10µM
COC(=O)c1sc2nc3c(cc2c1N)COC(C)(C)C3	8.2µM	.	11µM	2.8µM	3.5µM	.
O=C(NCC1CCCO1)c1sc2ccccc2c1Cl (centres undefined)	?	13µM	19µM	?	?	.
CCN(CCn1cccn1)C(=O)c1cc(COc2cc(C)ccc2C)on1	?	/	9.5µM	3.5µM	3.5µM	/
O=C(O)c1ccccc1C(=O)NCCc1c(C(=O)O)[nH]c2ccc(F)cc12	.	/	.	.	.	/
O=C(Nc1ccccc1C(F)(F)F)c1ccccn1	.	.	?	.	.	.
CCCNC(=O)c1ccc2c(c1)nc(C)n2-c1cccc(Cl)c1	.	/	.	.	.	/
CCOC(=O)CSc1nc2c(sc3cccc(F)c32)c(=O)n1Cc1ccc(OC)cc1	/	/	.	/	/	/
CC[N+](C)(CC)CCOC(=O)C1c2ccccc2Oc2ccccc21	.	.	.	.	.	.
SMILES	ELG1 genotoxic	SMN2 splice up	FLuc modulator	NPC1 promoter act	Rab9 promoter act	KinaseGlo FLuc
Nc1ccc(Oc2ccc3c(c2)C(=O)N(CC2CCCO2)C3=O)cc1 (centres undefined)	?	/	9.53µM	?	?	/
O=C(/C=C/Nc1ccccc1)c1ccccc1	?	11µM	0.34µM	0.56µM	1µM	7.1µM
COc1ccc(-n2nc(C(=O)NCC(=O)N3CC(C)CC(C)C3)c3ccccc3c2=O)c(OC)c1 (centres undefined)	.	/	?	.	.	/
CC(C)Nc1ccc(Cl)cc1[N+](=O)[O-]	.	/	.	.	.	/
COc1ccc(-c2cn3c(C)c(C(=O)Nc4ccncc4)sc3n2)cc1	.	.	?	.	.	.
CCN(Cc1ccccc1)C(=O)CCS(=O)(=O)c1cc(Br)cc2c1N(C(=O)C1CC1)CC2	/	.	.	/	/	/
Cc1c(C(=O)OCC(=O)c2ccc3c(c2)OCCO3)oc2ccccc12	.	.	9.5µM	.	.	.
CCc1ccccc1NC(=O)CCn1cccn1	/	/	.	/	/	/
